One test concerns HEK293. Nature of the test: Cytotoxic Profiling of Annotated Libraries Using Quantitative High-Throughput Screening (AID 1296008). For max response: % is set by controls: 0 for no effect and ±100 for the full control effect. Note: nearly all actives have a fitted effect of over 60% in size. Note: potency is the fitted concentration of half-maximal effect. The settings on record: Five cell lines viability, CellTiter-Glo ATP luminescence, 48-72 h; max response: stronger effect = lower value. The gist of the method: (§1)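 Cytotoxicity was measured as CellTiter-Glo ATP luminescence, read after 10 min at room temperature. Compound treatment of the cells lasted 48 or 72 hr at 37 degrees Celsius in a qHTS format.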
For orientation: Cellular ATP, detected with luciferase, serves as a proxy for viable cell number.

The test system of test [1] is HaCat. The description is as above. The settings on record: Five cell lines viability, CellTiter-Glo ATP luminescence, 48-72 h; max response: stronger effect = lower value. The gist of the method:
as §1

The test system of the next test is KB-3-1. The description is as above. The settings on record: Five cell lines viability, CellTiter-Glo ATP luminescence, 48-72 h; max response: stronger effect = lower value. In outline: as §1
In another test the test system is NIH3T3. Described as above. The settings on record: Five cell lines viability, CellTiter-Glo ATP luminescence, 48-72 h; max response: stronger effect = lower value. In outline: as §1
A further test has as its system HEK293T. Put plainly: qHTS assay to identify novel small-molecules to repurpose for Merkel cell carcinoma treatment (AID 1296009). Note: nearly all actives have a fitted effect of over 60% in size. Note: potency is the fitted concentration of half-maximal effect. The settings on record: MCC and control cell lines, CellTiter-Glo viability, 72 h; series mostly up to 44.8 µM. In outline: (§2)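 After compound transfer in DMSO, plates were kept 72 hr at 37 degree celsius. Luminescent ATP signal from CellTiter-Glo served as viability measure, normalized against DMSO and no-cell controls.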
A general note: In qHTS, concentration-response curves come from the screen itself.

The subject of another test is MCC-26. Described as above. The settings on record: MCC and control cell lines, CellTiter-Glo viability, 72 h; series mostly up to 46 µM. In outline:
as §2

Another test relates to MKL-2. The description is as above. The settings on record: MCC and control cell lines, CellTiter-Glo viability, 72 h; series mostly up to 46 µM. In outline: as §2
The test system of a further test is UISO. The description is as above. The settings on record: MCC and control cell lines, CellTiter-Glo viability, 72 h; series mostly up to 46 µM. The gist of the method:
as §2

The next test deals with C33A. Put plainly: Primary qHTS to identify gynecologic anti-cancer compounds using libraries of approved drugs and bioactive compounds (AID 1345084). Note: % is set by controls: 0 for no effect and ±100 for the full control effect; nearly all actives have a fitted effect of over 55% in size. The settings on record: Gynecologic cancer cell panel viability, ATPlite luminescence, 48 h; series mostly up to 57.5 µM. The gist of the method: (§3)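 Cells, 1,000 per well, were allowed to settle for 16 h at 37 C before compound addition. Five concentrations were tested for 48 h, and viability was read by ATPlite luminescence after 15 min at room temperature.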

A further test has as its system CASKI. Described as above. The settings on record: Gynecologic cancer cell panel viability, ATPlite luminescence, 48 h; series mostly up to 57.5 µM. The gist of the method:
as §3

The next test relates to Es-2. The description is as above. The settings on record: Gynecologic cancer cell panel viability, ATPlite luminescence, 48 h; series mostly up to 57.5 µM. The gist of the method:
as §3

The next test relates to CRL-7250. Nature of the test: Cytotoxic Profiling of Annotated Libraries Using Quantitative High-Throughput Screening (AID 1296008). For max response: % is set by controls: 0 for no effect and ±100 for the full control effect. Note: nearly all actives have a fitted effect of over 60% in size. Note: potency is the fitted concentration of half-maximal effect. The settings on record: Five cell lines viability, CellTiter-Glo ATP luminescence, 48-72 h; max response: stronger effect = lower value. In outline: as §1
A further test has as its system MKL-1. Nature of the test: qHTS assay to identify novel small-molecules to repurpose for Merkel cell carcinoma treatment (AID 1296009). Note: nearly all actives have a fitted effect of over 60% in size. Note: potency is the fitted concentration of half-maximal effect. The settings on record: MCC and control cell lines, CellTiter-Glo viability, 72 h; series mostly up to 46 µM. The gist of the method:
as §2

Another test has as its system WaGa. The test is described as above. The settings on record: MCC and control cell lines, CellTiter-Glo viability, 72 h; series mostly up to 46 µM. In outline: as §2
The test system of another test is MCC-13. Described as above. The settings on record: MCC and control cell lines, CellTiter-Glo viability, 72 h; series mostly up to 46 µM. The gist of the method: as §2
Another test concerns TAB165. Nature of the test: qHTS profiling for inhibitors of Plasmodium falciparum proliferation (AID 504749). The settings on record: P. falciparum in erythrocytes, SYBR Green DNA, 72 h; series mostly up to 28.7 µM. In outline:
(§4)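 Three-day growth assay of blood-stage parasites in erythrocytes (0.3% parasitemia, 2.5% hematocrit) at 37 C, 5% CO2, quantified by SYBR Green DNA staining after overnight detergent lysis.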

The next test has as its system W2. Described as above. The settings on record: P. falciparum in erythrocytes, SYBR Green DNA, 72 h; series mostly up to 28.7 µM. In outline: as §4
Test [2] deals with HACAT. Put plainly: qHTS assay to identify novel small-molecules to repurpose for Merkel cell carcinoma treatment (AID 1296009). Note: nearly all actives have a fitted effect of over 60% in size. Note: potency is the fitted concentration of half-maximal effect. The settings on record: MCC and control cell lines, CellTiter-Glo viability, 72 h; at 44.8 µM (top of the series) unless noted. The gist of the method: as §2
For another test, the system named is HeLa. Nature of the test: Primary qHTS to identify gynecologic anti-cancer compounds using libraries of approved drugs and bioactive compounds (AID 1345084). Note: % is set by controls: 0 for no effect and ±100 for the full control effect; nearly all actives have a fitted effect of over 55% in size. The settings on record: Gynecologic cancer cell panel viability, ATPlite luminescence, 48 h; series mostly up to 57.5 µM. The gist of the method:
as §3

Molecules are shown by their SMILES. Values joined by “and” are separate entries in the source; they are usually repeats but may differ in a detail not shown here. Identical values can stand only once. Records with an inconclusive call do not appear. A number with no mark means an inactive call. Active and inactive are the calls of the source. Calls come from the whole dose curve; as a rule, active = well fitted curve in the direction sought with a large enough effect; inconclusive = small, poorly fitted or top-dose-only effect, or another doubt; inactive = no such curve, though single readings can be large; an effect the other way counts as inactive or inconclusive.

`Cc1cncc2cccc(S(=O)(=O)N3CCCN(C(=O)CN)C[C@@H]3C)c12`: the call with HEK293 was inactive. The Potency is 8.33 µM (active) with HaCat [1] and 26.4 µM (active) in the test on NIH3T3. In addition, the max response with KB-3-1 is -18.7% and -19.4%. Also, the Potency result in the test on HEK293T, in the test with MCC-26, with MKL-2, in the test with UISO, in the test on C33A and with CASKI was “inactive” throughout. The Potency entry with Es-2 was “inactive”.

`CN(C)CCN1C(=O)c2cccc3cc(N)cc(c23)C1=O`: the Potency in the test on CRL-7250 was 10.5 µM (active); in the test on KB-3-1 it was 16.6 µM (active); in the test on NIH3T3, 3.32 µM (active); with MKL-1 it was 14.8 µM (active); in the test with MKL-2, 18.7 µM (active); in the test on UISO it was 7.43 µM (active). For the same compound, the Potency in the test with WaGa was 9.35 µM (active). Also, the Potency result in the test with MCC-26 was “inactive”.

On to `CC(C)NC[C@@H](C(=O)N1CCN(c2ncnc3c2[C@H](C)C[C@H]3O)CC1)c1ccc(Cl)cc1`, for which the Potency is 0.209 µM (active) in the test with HEK293, 4.18 µM (active) in the test on HaCat [1], 1.66 µM (active) in the test with MKL-2 and 2.09 µM (active) with WaGa. The Potency entry in the test on MCC-13 and with MCC-26 was “inactive” in each case.

Turning to `CC(C)(C)c1nc2c3cc[nH]c(=O)c3c3cc(F)ccc3c2[nH]1`, the Potency in the test with HaCat [1] is 6.62 µM (active). The max response in the test with KB-3-1 is -11.6%. Further, the Potency entry with MCC-26, with MKL-1, in the test on MKL-2 and in the test with WaGa was “inactive” in each case.

Turning to `N#CC(=C(N)Sc1ccc(N)cc1)c1ccccc1C(F)(F)F`, the Potency in the test with HaCat [1] was 1.66 µM (active). In addition, in the test on KB-3-1, the max response is -9.42%. For the same compound, the Potency result in the test with MCC-26, in the test on MKL-1, in the test with MKL-2, with UISO and in the test with WaGa was “inactive” in each case.

Consider `CC[C@]12C=CCN3CC[C@@]4(c5cc([C@@]6(C(=O)OC)C[C@H]7C[C@@H](C(C)(F)F)CN(Cc8c6[nH]c6ccccc86)C7)c(OC)cc5N(C)[C@H]4[C@@](O)(C(=O)OC)[C@H]1OC(C)=O)[C@@H]32`, for which the Potency in the test with HEK293 is 0.0083 µM (active); with KB-3-1, 0.0105 µM (active); with WaGa, 0.0059 µM (active). The max response in the test with HaCat [1] was -0.147%.

As to `Nc1nc(N)c2nc(-c3cccc(O)c3)c(-c3cccc(O)c3)nc2n1`, the Potency was 14.8 µM (active) with HaCat [1] and 10.5 µM (active) in the test on KB-3-1. The Potency result with MCC-13 and in the test on MCC-26 was “inactive” in each case.

As for `CCCCCCCCCCCC(CC1OC(=O)C1CCCCCC)OC(=O)C(CC(C)C)NC=O` (configuration not stated), the Potency with TAB165 was 0.398 µM (active); in the test with W2, 0.675 µM (active). Moreover, the call with HaCat [1] and in the test with HACAT [2] was inactive. For the same compound, the max response with KB-3-1 is 7.07%; with NIH3T3, 0.608%. Further, the Potency result in the test on MCC-13, with MCC-26, in the test with MKL-1, with UISO and in the test on WaGa was “inactive” throughout.

As to `NC(=O)N1CCC(CC(=O)N2CCC([C@H]3c4ncc(Br)cc4CCc4cc(Cl)cc(Br)c43)CC2)CC1`, the Potency in the test on HEK293 is 1.32 µM (active); in the test on HaCat [1] it was 10.5 µM (active); in the test with WaGa, 11.8 µM (active). In the test with NIH3T3, the max response was -22.6%. For the same compound, the Potency entry in the test with MCC-13 and in the test with MCC-26 was “inactive” each time.

Consider `CCCCCN=C(N)NN=Cc1c[nH]c2ccc(OC)cc12`, for which the Potency in the test with HEK293 is 7.43 µM (active); in the test with KB-3-1, 10.5 µM (active); in the test on NIH3T3 it was 13.2 µM (active).

Turning to `CN1[C@H]2CC(OC(=O)[C@@H](CO)c3ccccc3)C[C@H]1[C@H]1O[C@H]12` (some centres not stated), the outcome in the test on HACAT [2] is “inactive [at 17.4 µM]”. In addition, the Potency entry with MCC-13, in the test with MCC-26, in the test with MKL-1, in the test with MKL-2, with UISO and in the test with WaGa was “inactive” in each case.

As to `CC(C)n1cnc2c(NCCc3ccc(O)cc3)nc(-c3csc4ccccc34)nc21`, the max response in the test with NIH3T3 was -7.93%. Further, the Potency entry in the test on MCC-13, with WaGa, with C33A, in the test on CASKI, in the test with Es-2 and in the test on HeLa was “inactive” in each case.

Take `CCc1cnn2c(NCc3ccc[n+]([O-])c3)cc(N3CCCC[C@@H]3CCO)nc12`: the Potency was 0.0332 µM (active) in the test with HEK293; 0.105 µM (active) with NIH3T3; 0.0833 µM (active) in the test with MCC-26; 0.0418 µM (active) in the test with MKL-2; 0.0935 µM (active) with UISO.

In the case of `CCC(C(=O)O)C1CCC(C)C(C(C)C(O)C(C)C(=O)C(CC)C2OC3(C=CC(O)[C@@]4(CC[C@](C)(C5CC[C@@](O)(CC)C(C)O5)O4)O3)C(C)CC2C)O1` (some centres not stated), the Potency is 0.708 µM (active) in the test with TAB165; 0.757 µM (active) with W2; 1.18 µM (active) in the test with HEK293; 8.33 µM (active) with NIH3T3; 10.5 µM (active) with MCC-13; 2.96 µM (active) in the test with MKL-1. Further, the Potency is 3.32 µM (active) in the test on MKL-2, 3.72 µM (active) in the test on UISO and 2.96 µM (active) in the test with WaGa.

For the compound `CCOc1cc2c(c(F)c1OCC)C(=N)N(CC(=O)c1cc(N3CCOCC3)c(OC)c(C(C)(C)C)c1)C2`, in the test on HEK293, the Potency is 16.4 µM (active). Further, the Potency entry in the test on MCC-13, in the test with MCC-26, in the test on WaGa, with CASKI, with Es-2 and in the test on HeLa was “inactive” each time.

With `C[C@H](NCc1ccc(OCc2cccc(F)c2)cc1)C(N)=O`, the Potency in the test with HEK293 is 11.8 µM (active); in the test with KB-3-1 it was 9.35 µM (active); with NIH3T3, 4.18 µM (active); with MCC-26, 20.9 µM (active); in the test with MKL-1, 10.5 µM (active); with UISO, 16.6 µM (active). In the test on WaGa, the Potency is 18.7 µM (active).

`O=c1c(O)c(-c2ccc(O)c(O)c2)oc2cc(O)ccc12`: the result in the test on HaCat [1] and with HACAT [2] was inactive. The Potency result in the test with MCC-13, in the test with MCC-26, in the test on MKL-1 and in the test on MKL-2 was “inactive” each time.

As to `CCc1ccc(C(=O)Nc2cc(CN3CCN(C)CC3)cc(C(F)(F)F)c2)cc1C#Cc1cnc2ccnn2c1`, the Potency in the test with HEK293 was 10.5 µM (active); in the test with KB-3-1 it was 8.33 µM (active); with MKL-2 it was 18.7 µM (active).

These data come from PubChem BioAssay (NCATS).
